# Source: PubChem BioAssay (EPA / NIEHS)
# “And” between values parts separate entries of the source, which are not always exact repeats. Equal entries are not always repeated. Inconclusive results are not listed. Some structures have more than one record in an assay (separate samples or runs), and their calls can disagree. The source made the active and inactive calls. How the source made its calls, unless noted: active means hit-call score of the fitted dose curve at least 0.9, where 1 is the maximum; inconclusive means response in the unintended direction; inactive means score below 0.9.
# Key:
# [1] = CCTE_Shafer_MEA_acute_synchrony_index: CCTE's Neural Acute Assay for Synchrony, Shafer Lab (AID 2284027; active means hit-call score of the fitted dose curve at least 0.9, where 1 is the maximum; inactive means score below 0.9;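 further: network synchrony index of spontaneous spiking in primary rat cortical neurons on MEAs; fitted for loss of signal so actives lower synchrony relative to DMSO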)
# Outline: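 The synchrony index is taken as percent change per well between a 40 min baseline and a 40 min recording with compound (0.03–40 uM), at 37C. Rat cortical cultures on multiwell MEAs at DIV 13 or 15, spike threshold 8× rms noise.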
# [2] = biological target: Estrogen receptor (Homo sapiens) (UniProt P03372); assay: CCTE_Deisenroth_AIME_384WELL_LUC_Active: CCTE's 384-well Estrogen Receptor Transactivation Assay with AIME metabolic competence (ERTA luciferase; metabolism positive), Deisenroth Lab (AID 2284030)
# Outline: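 Chemicals (10-point, 0.002-200 uM) were first incubated 2 hours with alginate-immobilized induced male Sprague Dawley rat liver S9. The conditioned medium was then applied to VM7Luc4E2 cells for 24 hours, with ER luciferase induction read by luminescence relative to 17beta-estradiol.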
# [3] = CCTE_Shafer_MEA_dev_firing_rate_mean: CCTE's Neural Network Formation Assay for Mean Firing Rate, Shafer Lab (AID 2284031; active means hit-call score of the fitted dose curve at least 0.9, where 1 is the maximum; inactive means score below 0.9)
# Outline: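 Spike frequency (spikes/recording length, averaged over active electrodes) was recorded on days 5, 7, 9 and 12 and collapsed to AUC; rat cortical cultures received compound continuously over 12 days of network development.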
# [4] = CCTE_Shafer_MEA_dev_per_burst_spike_percent: CCTE's Neural Network Formation Assay for Percent of Spikes in a Burst, Shafer Lab (AID 2284032; active means hit-call score of the fitted dose curve at least 0.9, where 1 is the maximum; inactive means score below 0.9;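 on AC50: fitted as a decrease in burst spike percentage below DMSO baseline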)
# Outline: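 Value is trapezoidal AUC over recordings on days 5, 7, 9 and 12 of the well-mean fraction of spikes falling in single-electrode bursts; rat cortical cultures exposed continuously from plating, treatment renewed DIV 5 and 9, fitted downward against DMSO.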
# [5] = biological target: Estrogen receptor (Homo sapiens) (UniProt P03372); assay: CCTE_Deisenroth_AIME_384WELL_LUC_Inactive: CCTE's 384-well Estrogen Receptor Transactivation Assay without AIME metabolic competence (ERTA luciferase; metabolism negative), Deisenroth Lab (AID 2284038);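 further: hits raise estrogen receptor luciferase signal so potencies reflect agonists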
# Outline: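 VM7Luc4E2 ER transactivation, luciferase bioluminescence after 24 h, using medium pre-incubated 2 h with S9-free alginate microspheres. Concentrations 0.002–200 uM; gain of signal fitted relative to 17beta-estradiol.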
# [6] = CCTE_Shafer_MEA_dev_active_electrodes_number: CCTE's Neural Network Formation Assay for Number of Active Electrodes, Shafer Lab (AID 2284040);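 on AC50: potency for loss of active electrodes versus DMSO so lower counts are hits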
# Outline: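 Counts electrodes per well firing at least 5 spikes/min, recorded on days 5, 7, 9 and 12 in rat cortical cultures dosed continuously from plating (treatment refreshed DIV 5, 9). Value is the area under the curve over recordings, fitted downward relative to DMSO.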
# [7] = CCTE_Deisenroth_AIME_384WELL_CTox_Active: Cytotoxicity Assessment (CTOX) in CCTE's 384-well Estrogen Receptor Transactivation Assay with AIME metabolic competence (metabolism positive), Deisenroth Lab (AID 2284037);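 further: chemicals first conditioned 2 h by alginate-bound induced rat liver S9 before cells; activity means signal loss indicating cell death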
# Outline: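 Chemicals pre-incubated 2 hours with alginate-immobilised phenobarbital/beta-naphthoflavone-induced male Sprague Dawley rat liver S9, then conditioned medium applied 24 hour to VM7Luc4E2 cells. Viability by fluorogenic protease substrate; 10-point series 0.002 - 200 uM.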
# [8] = CCTE_Deisenroth_AIME_384WELL_CTox_Inactive: Cytotoxicity Assessment (CTOX) in CCTE's 384-well Estrogen Receptor Transactivation Assay without AIME metabolic competence (metabolism negative), Deisenroth Lab (AID 2284039);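 further: cell viability via live-cell protease substrate cleaved to fluorescent probe; cells exposed 24 h to medium preincubated 2 h with alginate-water beads without S9; loss of fluorescence signal means loss of viability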
# Outline: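 VM7Luc4E2 human breast cells received conditioned medium from a 2 h incubation of chemical with alginate-water microspheres (no S9), then were exposed 24 h. Viability was read as protease-substrate cleavage to a fluorescent probe; loss of signal was fitted bidirectionally over 0.002–200 uM.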
# Sequence of Estrogen receptor (Homo sapiens) (P03372 whole entry, looked up): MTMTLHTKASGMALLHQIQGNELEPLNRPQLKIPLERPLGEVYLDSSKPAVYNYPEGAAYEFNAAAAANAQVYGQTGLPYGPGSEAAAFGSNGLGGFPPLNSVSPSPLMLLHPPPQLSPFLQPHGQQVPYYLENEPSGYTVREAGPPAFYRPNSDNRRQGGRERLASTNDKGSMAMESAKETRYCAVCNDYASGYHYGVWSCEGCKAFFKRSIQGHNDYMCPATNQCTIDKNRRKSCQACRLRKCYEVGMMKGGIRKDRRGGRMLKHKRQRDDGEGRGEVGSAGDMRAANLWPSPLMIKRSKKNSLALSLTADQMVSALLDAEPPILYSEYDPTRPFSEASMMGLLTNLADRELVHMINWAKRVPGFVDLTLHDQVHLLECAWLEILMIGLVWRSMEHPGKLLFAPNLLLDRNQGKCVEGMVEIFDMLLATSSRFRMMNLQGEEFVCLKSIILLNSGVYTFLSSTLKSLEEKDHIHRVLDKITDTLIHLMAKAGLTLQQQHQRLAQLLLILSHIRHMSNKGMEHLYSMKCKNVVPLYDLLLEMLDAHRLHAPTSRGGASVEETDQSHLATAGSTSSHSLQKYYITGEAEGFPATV
smiles,measurement,setting,value
CCOP(=O)(OCC)Oc1nc(Cl)c(Cl)cc1Cl,AC50,[1],0.0262 µM (active)
same,outcome,[2],inactive
same,outcome,[3],inactive
same,AC50,[4],1.39 µM (active) and 15 µM (active)
same,outcome,[4],inactive
same,outcome,[5],inactive
same,AC50,[6],904 nM (active) and 8.09 µM (active)
same,outcome,[6],inactive
CC(C)N1C(=O)N(c2ccccc2)CSC1=NC(C)(C)C,AC50,[1],23.2 µM (active)
same,outcome,[2],inactive
same,outcome,[7],inactive
same,outcome,[5],inactive
same,outcome,[8],inactive
COCC(C)N(C(=O)CCl)c1c(C)csc1C (stereo unspecified),outcome,[2],inactive
same,outcome,[7],inactive
same,outcome,[5],inactive
same,outcome,[8],inactive
CCOc1nc(C(Cl)(Cl)Cl)ns1,outcome,[2],inactive
same,outcome,[5],inactive
CCNC(=O)NC(=O)C(C#N)=NOC,outcome,[3],inactive
same,outcome,[4],inactive
same,outcome,[6],inactive
Nc1c(Cl)c(Cl)nc(C(=O)O)c1Cl,AC50,[2],41.7 µM (active)
same,outcome,[7],inactive
same,AC50,[5],14.3 µM (active)
same,outcome,[8],inactive
N#Cc1c(Cl)cccc1Cl,outcome,[2],inactive
same,outcome,[7],inactive
same,outcome,[5],inactive
same,outcome,[8],inactive
CCCCOCN(C(=O)CCl)c1c(CC)cccc1CC,outcome,[7],inactive
CCN(CC)c1nc(C)cc(OP(=S)(OC)OC)n1,outcome,[3],inactive
same,AC50,[4],30.9 µM (active)
same,AC50,[6],33 µM (active)
CNC(=O)N(C)c1nnc(C(C)(C)C)s1,outcome,[2],inactive
same,outcome,[5],inactive
COC(=O)NS(=O)(=O)c1ccc(N)cc1,outcome,[2],inactive
same,outcome,[5],inactive
CS(=O)(=O)c1ccc(C(=O)C2C(=O)CCCC2=O)c([N+](=O)[O-])c1,outcome,[3],inactive
same,outcome,[4],inactive
same,outcome,[6],inactive
COc1cc(OC)nc(NC(=O)NS(=O)(=O)c2ncccc2OCC(F)(F)F)n1,outcome,[2],inactive
same,outcome,[7],inactive
same,outcome,[5],inactive
same,outcome,[8],inactive
CCCCC(C#N)(Cn1cncn1)c1ccc(Cl)cc1 (stereo unspecified),outcome,[7],inactive
